# Source: PubChem BioAssay (Tox21)
# Several values for one entry are separate records, joined by “and”; a condition that tells them apart may be missing. Equal entries are not always repeated. Inconclusive results are not listed. A call without a number means that no potency is given here. More than one record can exist for a structure, and the calls need not agree. Activity calls are given as the source filed them. Calls follow the shape of the dose curve; as a rule, active = well fitted curve in the direction sought with a large enough effect in the repeat runs; inconclusive = weak or mixed curves; inactive = no such curve, though single readings can be large; an effect the other way counts as inactive or inconclusive.
# Tests used:
# [1] = qHTS RealTime-Glo MT Cell Viability Assay in HepG2 cells - 40 hour (AID 1224870); also: nearly all actives have a fitted effect of over 50% in size
# In short: (§1)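 HepG2 cells mixed with RealTime-Glo MT reagents (NanoLuc plus cell-permeant prosubstrate) were seeded at 600 cells/well, incubated 5 h at 37 C/5% CO2, then pinned with compounds in DMSO; nonlytic luminescence tracked viability during 40 h treatment.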
# [2] = A CellTox Green Cytotoxicity Assay to monitor cytotoxicity in HEK293 cells - 40 hour (AID 1224871); also: nearly all actives have a fitted effect of over 45% in size; also: potency is read from the fitted curve at half-maximal effect
# In short: (§2)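 Real-time, in one plate: 600 HEK293 cells/well with dead-cell DNA dye, pinned compound after 5 h, 37 C incubation over 40 h; viable cells give no appreciable fluorescence.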
# [3] = qHTS RealTime-Glo MT Cell Viability Assay in HEK293 cells - 16 hour (AID 1224872); also: nearly all actives have a fitted effect of over 50% in size; also: potency is read from the fitted curve at half-maximal effect
# In short: (§3)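 Reads taken at 0, 8, 16, 24, 32 and 40 h from the same wells. HEK293 cells (600/well) carried RealTime-Glo reagents from seeding, with compound added after a 5 h settle at 37 C.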
# [4] = qHTS RealTime-Glo MT Cell Viability Assay in HepG2 cells - 8 hour (AID 1224873); also: nearly all actives have a fitted effect of over 55% in size
# In short: as §1
# [5] = qHTS RealTime-Glo MT Cell Viability Assay in HEK293 cells - 40 hour (AID 1224874); conditions: RealTime-Glo luminescence; max response: stronger effect = lower value; also: nearly all actives have a fitted effect of over 50% in size; also: potency is read from the fitted curve at half-maximal effect
# In short: (§4)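 Kinetic, non-lysing viability readout. Seed HEK293 (600/well) with reagent, incubate 5 h at 37 C/5% CO2, pin 23 nL compound in DMSO, incubate at 37 C, read luminescence at 0, 8, 16, 24, 32, 40 h.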
# [6] = A CellTox Green Cytotoxicity Assay to monitor cytotoxicity in HEK293 cells - 24 hour (AID 1224875); also: series mostly up to about 77 µM; nearly all actives have a fitted effect of over 45% in size
# In short: as §2
# [7] = A CellTox Green Cytotoxicity Assay to monitor cytotoxicity in HepG2 cells - 16 hour (AID 1224876); also: nearly all actives have a fitted effect of over 45% in size; also: potency is read from the fitted curve at half-maximal effect
# In short: (§5)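 Cytotoxicity was tracked as dead-cell DNA fluorescence in HepG2 cells treated with test compounds at 37 C; each time-point value comes from one kinetic series spanning 0, 8, 16, 24, 32 and 40 h.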
# [8] = qHTS RealTime-Glo MT Cell Viability Assay in HepG2 cells - 32 hour (AID 1224877); also: nearly all actives have a fitted effect of over 55% in size
# In short: (§6)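 HepG2 suspension premixed with RealTime-Glo reagents is plated at 600 cells per well and left 5 h at 37 C/5% CO2. Compounds in DMSO then go in, and bioluminescence reflecting viable cell number is recorded over 40 h.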
# [9] = A CellTox Green Cytotoxicity Assay to monitor cytotoxicity in HepG2 cells - 24 hour (AID 1224878); also: nearly all actives have a fitted effect of over 45% in size; also: potency is read from the fitted curve at half-maximal effect
# In short: as §5
# [10] = A CellTox Green Cytotoxicity Assay to monitor cytotoxicity in HepG2 cells - 40 hour (AID 1224879); also: nearly all actives have a fitted effect of over 40% in size; also: potency is read from the fitted curve at half-maximal effect
# In short: as §5
# [11] = qHTS RealTime-Glo MT Cell Viability Assay in HEK293 cells - 0 hour (AID 1224880)
# In short: as §4
# [12] = A CellTox Green Cytotoxicity Assay to monitor cytotoxicity in HEK293 cells - 32 hour (AID 1224881); also: nearly all actives have a fitted effect of over 40% in size; also: potency is read from the fitted curve at half-maximal effect
# In short: as §2
# [13] = A CellTox Green Cytotoxicity Assay to monitor cytotoxicity in HepG2 cells - 0 hour (AID 1224882); also: nearly all actives have a fitted effect of over 35% in size; also: potency is read from the fitted curve at half-maximal effect
# In short: as §5
# [14] = A CellTox Green Cytotoxicity Assay to monitor cytotoxicity in HepG2 cells - 32 hour (AID 1224883); also: nearly all actives have a fitted effect of over 50% in size; also: potency is read from the fitted curve at half-maximal effect
# In short: as §5
# [15] = A CellTox Green Cytotoxicity Assay to monitor cytotoxicity in HEK293 cells - 8 hour (AID 1224884); also: nearly all actives have a fitted effect of over 35% in size; also: potency is read from the fitted curve at half-maximal effect
# In short: as §2
# [16] = qHTS RealTime-Glo MT Cell Viability Assay in HepG2 cells - 16 hour (AID 1224885); also: nearly all actives have a fitted effect of over 50% in size
# In short: as §6
# [17] = qHTS RealTime-Glo MT Cell Viability Assay in HEK293 cells - 24 hour (AID 1224886); also: nearly all actives have a fitted effect of over 50% in size; also: potency is read from the fitted curve at half-maximal effect
# In short: as §3
# [18] = qHTS RealTime-Glo MT Cell Viability Assay in HEK293 cells - 8 hour (AID 1224887); also: nearly all actives have a fitted effect of over 50% in size; also: potency is read from the fitted curve at half-maximal effect
# In short: as §4
# [19] = A CellTox Green Cytotoxicity Assay to monitor cytotoxicity in HEK293 cells - 16 hour (AID 1224888); also: nearly all actives have a fitted effect of over 35% in size
# In short: as §2
# [20] = qHTS RealTime-Glo MT Cell Viability Assay in HepG2 cells - 0 hour (AID 1224889); also: nearly all actives have a fitted effect of over 50% in size
# In short: as §6
smiles,measurement,setting,value
COCC(=O)O,Potency,[1],inactive
same,Potency,[2],inactive
same,Potency,[3],inactive
same,Potency,[4],inactive
same,max response,[5],0.194% (inactive) and 4.44% (inactive)
same,Potency,[6],inactive
same,Potency,[7],inactive
same,Potency,[8],inactive
same,Potency,[9],inactive
same,Potency,[10],inactive
same,Potency,[11],inactive
same,Potency,[12],inactive
same,Potency,[13],inactive
same,Potency,[14],inactive
same,Potency,[15],inactive
same,Potency,[16],inactive
same,Potency,[17],inactive
same,Potency,[18],inactive
same,Potency,[19],inactive
same,Potency,[20],inactive
Oc1ccc(OCc2ccccc2)cc1,Potency,[1],inactive
same,Potency,[2],inactive
same,Potency,[3],957 nM (active) and inactive
same,Potency,[4],inactive
same,Potency,[5],1.2 µM (active)
same,max response,[5],-10.3% (inactive)
same,Potency,[7],inactive
same,Potency,[8],inactive
same,Potency,[9],inactive
same,Potency,[10],inactive
same,Potency,[11],inactive
same,Potency,[12],inactive
same,Potency,[13],inactive
same,Potency,[14],inactive
same,Potency,[15],inactive
same,Potency,[16],inactive
same,Potency,[17],853 nM (active) and inactive
same,Potency,[18],853 nM (active) and inactive
same,Potency,[19],inactive
same,Potency,[20],inactive
Cn1c([N+](=O)[O-])cnc1COC(N)=O,Potency,[1],inactive
same,Potency,[2],inactive
same,Potency,[3],inactive
same,Potency,[4],inactive
same,max response,[5],0.779% (inactive) and 12.4% (inactive)
same,Potency,[6],inactive
same,Potency,[7],inactive
same,Potency,[8],inactive
same,Potency,[9],inactive
same,Potency,[10],inactive
same,Potency,[11],inactive
same,Potency,[12],inactive
same,Potency,[13],inactive
same,Potency,[14],inactive
same,Potency,[15],inactive
same,Potency,[16],inactive
same,Potency,[17],inactive
same,Potency,[18],inactive
same,Potency,[19],inactive
same,Potency,[20],inactive
O=[N+]([O-])C(CO)(CO)CO,Potency,[1],inactive
same,Potency,[2],inactive
same,Potency,[3],inactive
same,Potency,[4],inactive
same,max response,[5],10.8% (inactive)
same,Potency,[6],inactive
same,Potency,[7],inactive
same,Potency,[8],inactive
same,Potency,[9],inactive
same,Potency,[10],inactive
same,Potency,[11],inactive
same,Potency,[12],inactive
same,Potency,[13],inactive
same,Potency,[14],inactive
same,Potency,[15],inactive
same,Potency,[16],inactive
same,Potency,[17],inactive
same,Potency,[18],inactive
same,Potency,[19],inactive
same,Potency,[20],inactive
CCCCC(CC)COC(=O)CCCCCCCC(=O)OCC(CC)CCCC (centres undefined),Potency,[1],inactive
same,Potency,[2],49 µM (active) and inactive
same,Potency,[3],24.5 µM (active) and inactive
same,Potency,[4],inactive
same,Potency,[5],4.9 µM (active)
same,max response,[5],4.32% (inactive)
same,Potency,[7],49 µM (active)
same,Potency,[8],inactive
same,Potency,[9],49 µM (active)
same,Potency,[10],43.6 µM (active)
same,Potency,[11],inactive
same,Potency,[12],54.9 µM (active) and inactive
same,Potency,[13],54.9 µM (active) and inactive
same,Potency,[14],49 µM (active)
same,Potency,[15],54.9 µM (active) and inactive
same,Potency,[16],inactive
same,Potency,[17],24.5 µM (active) and inactive
same,Potency,[18],inactive
same,Potency,[20],inactive
Cc1ccc(C)c(C)c1,Potency,[1],inactive
same,Potency,[2],inactive
same,Potency,[3],inactive
same,Potency,[4],inactive
same,max response,[5],7.97% (inactive) and 2.35% (inactive)
same,Potency,[6],inactive
same,Potency,[7],inactive
same,Potency,[8],inactive
same,Potency,[9],inactive
same,Potency,[10],inactive
same,Potency,[11],inactive
same,Potency,[12],inactive
same,Potency,[13],inactive
same,Potency,[14],inactive
same,Potency,[15],inactive
same,Potency,[16],inactive
same,Potency,[17],inactive
same,Potency,[18],inactive
same,Potency,[19],inactive
same,Potency,[20],inactive
CC1COc2ccccc2N1C(=O)C(Cl)Cl (centres undefined),Potency,[1],inactive
same,Potency,[2],inactive
same,Potency,[3],inactive
same,Potency,[4],inactive
same,max response,[5],-21% (inactive)
same,Potency,[6],inactive
same,Potency,[7],inactive
same,Potency,[8],inactive
same,Potency,[9],inactive
same,Potency,[10],inactive
same,Potency,[11],inactive
same,Potency,[12],inactive
same,Potency,[13],inactive
same,Potency,[14],inactive
same,Potency,[15],inactive
same,Potency,[16],inactive
same,Potency,[17],inactive
same,Potency,[18],inactive
same,Potency,[19],inactive
same,Potency,[20],inactive
Cc1cc(Cc2ccc(N)c(C)c2)ccc1N,Potency,[1],inactive
same,Potency,[2],inactive
same,Potency,[3],inactive
same,Potency,[4],inactive
same,max response,[5],-20.5% (inactive) and -29% (inactive)
same,Potency,[6],inactive
same,Potency,[7],inactive
same,Potency,[8],inactive
same,Potency,[9],inactive
same,Potency,[10],inactive
same,Potency,[11],inactive
same,Potency,[12],inactive
same,Potency,[13],inactive
same,Potency,[14],inactive
same,Potency,[15],inactive
same,Potency,[16],inactive
same,Potency,[17],inactive
same,Potency,[18],inactive
same,Potency,[19],inactive
same,Potency,[20],inactive
CC(=O)CCc1ccccc1,Potency,[1],inactive
same,Potency,[2],inactive
same,Potency,[3],inactive
same,Potency,[4],inactive
same,max response,[5],1.52% (inactive) and -3.07% (inactive)
same,Potency,[6],inactive
same,Potency,[7],inactive
same,Potency,[8],inactive
same,Potency,[9],inactive
same,Potency,[10],inactive
same,Potency,[11],inactive
same,Potency,[12],inactive
same,Potency,[13],inactive
same,Potency,[14],inactive
same,Potency,[15],inactive
same,Potency,[16],inactive
same,Potency,[17],inactive
same,Potency,[18],inactive
same,Potency,[19],inactive
same,Potency,[20],inactive
CS(=O)(=O)c1ccc([C@@H](O)[C@@H](CO)NC(=O)C(Cl)Cl)cc1,Potency,[1],inactive
same,Potency,[2],inactive
same,Potency,[3],inactive
same,Potency,[4],inactive
same,max response,[5],13.1% (inactive) and 7.93% (inactive)
same,Potency,[6],inactive
same,Potency,[7],inactive
same,Potency,[8],inactive
same,Potency,[9],inactive
same,Potency,[10],inactive
same,Potency,[11],inactive
same,Potency,[12],inactive
same,Potency,[13],inactive
same,Potency,[14],inactive
same,Potency,[15],inactive
same,Potency,[16],inactive
same,Potency,[17],inactive
same,Potency,[18],inactive
same,Potency,[19],inactive
same,Potency,[20],inactive
